Measured values taken from the supplement of paper PMC8728848.
About 410 targets per protein were measured; listed, in parts, are those with the strongest signals and a random draw of the rest.

Experiments:
Assay in all cases: glycan array binding signal (z-score within array); higher = stronger binding
Details in all cases: glycan notation: IUPAC condensed, linker removed
[1] = biological target: Fuc(a1-2)Gal(b1-3)GalNAc(b1-3)Gal
Summary of the method: (§1)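 The binding signal is a Z-score computed within each array. Data were drawn from 3228 arrays in the Consortium for Functional Glycomics database, restricted to those with a known protein sequence. Scores were averaged over arrays of the same protein sequence at different concentrations or buffers, and over linkers, and negative values can be taken as non-binding.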

[2] = biological target: Fuc(a1-2)Gal(b1-3)[Fuc(a1-4)]GlcNAc
Summary of the method: as §1

[3] = biological target: Fuc(a1-2)Gal(b1-3)[Fuc(a1-4)]GlcNAc(b1-3)[Gal(b1-4)GlcNAc(b1-6)]Gal(b1-4)Glc
Summary of the method: as §1

[4] = biological target: Fuc(a1-2)Gal(b1-4)GlcNAc(b1-3)Gal(b1-4)GlcNAc(b1-2)Man(a1-3)[Fuc(a1-2)Gal(b1-4)GlcNAc(b1-3)Gal(b1-4)GlcNAc(b1-2)Man(a1-6)]Man(b1-4)GlcNAc(b1-4)GlcNAc
Summary of the method: as §1

[5] = biological target: Fuc(a1-2)Gal(b1-4)[Fuc(a1-3)]GlcNAc(b1-3)Gal(b1-4)[Fuc(a1-3)]GlcNAc
Summary of the method: as §1

[6] = biological target: Fuc(a1-2)[Gal(a1-3)]Gal(b1-4)GlcNAc(b1-2)Man(a1-3)[Fuc(a1-2)[Gal(a1-3)]Gal(b1-4)GlcNAc(b1-2)Man(a1-6)]Man(b1-4)GlcNAc(b1-4)GlcNAc
Summary of the method: as §1

[7] = biological target: Fuc(a1-2)[Gal(a1-3)]Gal(b1-4)GlcNAc(b1-3)GalNAc
Summary of the method: as §1

[8] = biological target: Fuc(a1-2)[GalNAc(a1-3)]Gal(b1-3)GlcNAc(b1-6)GalNAc
Summary of the method: as §1

[9] = biological target: Fuc(a1-2)[GalNAc(a1-3)]Gal(b1-4)GlcNAc(b1-2)Man(a1-3)[Fuc(a1-2)[GalNAc(a1-3)]Gal(b1-4)GlcNAc(b1-2)Man(a1-6)]Man(b1-4)GlcNAc(b1-4)GlcNAc
Summary of the method: as §1

[10] = biological target: Fuc(a1-2)[GalNAc(a1-3)]Gal(b1-4)GlcNAc(b1-3)Gal(b1-4)GlcNAc(b1-3)Gal(b1-4)GlcNAc
Summary of the method: as §1

[11] = biological target: Fuc(a1-2)[GalNAc(b1-3)]Gal
Summary of the method: as §1

[12] = biological target: Fuc(a1-3)[GalNAc(b1-4)]GlcNAc
Summary of the method: as §1

[13] = biological target: Gal(a1-3)Gal(b1-4)GlcNAc(b1-2)Man
Summary of the method: as §1

[14] = biological target: Gal(a1-3)Gal(b1-4)GlcNAc(b1-2)Man(a1-3)[Gal(a1-3)Gal(b1-4)GlcNAc(b1-2)Man(a1-6)]Man(b1-4)GlcNAc(b1-4)GlcNAc
Summary of the method: as §1

[15] = biological target: Gal(a1-3)[Gal(a1-4)]Gal(b1-4)GlcNAc
Summary of the method: as §1

Gal(a1-4)Gal(b1-4)Glc = biological target: Gal(a1-4)Gal(b1-4)Glc
Summary of the method: as §1

[16] = biological target: Gal(b1-3)[Fuc(a1-4)]GlcNAc(b1-2)Man
Summary of the method: as §1

[17] = biological target: Gal(b1-3)[Fuc(a1-4)]GlcNAc(b1-3)Gal(b1-3)[Fuc(a1-4)]GlcNAc
Summary of the method: as §1

[18] = biological target: Gal(b1-4)GalNAc(a1-3)[Fuc(a1-2)]Gal(b1-4)GlcNAc
Summary of the method: as §1

Gal(b1-4)GlcNAc(b1-2)Man = biological target: Gal(b1-4)GlcNAc(b1-2)Man
Summary of the method: as §1

[19] = biological target: Gal(b1-4)GlcNAc(b1-6)GalNAc
Summary of the method: as §1

Gal(b1-6)Gal = biological target: Gal(b1-6)Gal
Summary of the method: as §1

Gal3S(b1-3)GalNAc = biological target: Gal3S(b1-3)GalNAc
Summary of the method: as §1

B1: Blon0732mut (Bifidobacterium longum) (protein)
chain: MPTSEHKADDATRHLTLIPAPVTLEYTHGTALIGPLVTIEDADQSWETLPIEQLSDELRHRYGVTVLRRRTHGTVISLGLDSRLAHDEYTLDVSESEGIRVRGGGESGLRYGLQTLRQIIGQTSRAIPCLHIQDKPAFAVRAYSLDVTRGRVPTMEFLTWFVDQLALYKYNQFQLYVEHAFAFVELSEAWRGTDPLTAADITYLDEYCARRGIELVPSLATFGHMYMNLRTREHRGLGEFPEDADRPFSFIERMEHHTLNAADPKAHDFASRLIEEYAPLFRSKSFNIGGNETFDLGRGRSAQDAPEAGRDELYAGFVRDLCETLARHGRQPMLWADIALESPRTMDLLPGDITMLNWMYEPQIDESKIQTIATQGRRQFVCPAVRAWSRFFPDYAGAWLNTYHMALAGTKYDAEGMVVTDWGDYGHVNDPRLSVPGLCYGAQNAWNPIEIDAHEMNRRISALVYGDESGRIMDCLARIDSDGVSFPWDLAVQVLELEYGSGTGALNMDVAACMERSSGGKLTLDRTLGCDDARRRMLQWNRERIERRRDCDQVLRDCGDAFAGLDKGGLTAEFLSVMLDGQRLFNELGEELLALADGKDVGSGANRLAADLELWFERYRAQWLSVGRHAELARIAHVVWSLADILRRGAL
B1 was tested, and the “glycan array binding signal (z-score)” value [1] was -1.26, the “glycan array binding signal (z-score)” value [2] was 0.087 and the “glycan array binding signal (z-score)” value [3] was -0.87. The “glycan array binding signal (z-score)” value [4] was -0.325, the “glycan array binding signal (z-score)” value [5] was 0.489 and the “glycan array binding signal (z-score)” value [6] was -0.864. For the same binder, the “glycan array binding signal (z-score)” value [7] was -0.533, the “glycan array binding signal (z-score)” value [8] was -0.809 and the “glycan array binding signal (z-score)” value [9] was 0.397. The “glycan array binding signal (z-score)” value [10] was 0.035, the “glycan array binding signal (z-score)” value [11] was 0.44 and the “glycan array binding signal (z-score)” value [12] was 1.89. The “glycan array binding signal (z-score)” value [13] was -0.505, the “glycan array binding signal (z-score)” value [14] was 0.086 and the “glycan array binding signal (z-score)” value [15] was 5.9. The “glycan array binding signal (z-score)” value (Gal(a1-4)Gal(b1-4)Glc) was 2.6, the “glycan array binding signal (z-score)” value [16] was -0.411 and the “glycan array binding signal (z-score)” value [17] was -0.751. The “glycan array binding signal (z-score)” value [18] was 0.345, the “glycan array binding signal (z-score)” value (Gal(b1-4)GlcNAc(b1-2)Man) was 1.31 and the “glycan array binding signal (z-score)” value [19] was 0.168. The “glycan array binding signal (z-score)” value (Gal(b1-6)Gal) was -0.313 and the “glycan array binding signal (z-score)” value (Gal3S(b1-3)GalNAc) was 1.16.
